The nature of experiment [1]: AP1 Signaling Pathway (AID 357; active = well fitted curve in either direction with a large enough effect, not every such curve was filed as active; also: % is scaled to controls: 0 for no effect and ±100 for the full control effect). As to conditions: ME-180 AP-1-bla reporter, EGF-induced, beta-lactamase ratio, 5 h; at 7.69 µM (top of the series) unless noted. An outline of the steps: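 AP-1-bla ME-180 cells with beta-lactamase reporter under AP-1 response element, stimulated with EC50 EGF; compounds titrated, 5 hours at 37 degrees Celsius. CCF4 read at 460/530 nm ratio; positive and negative modulators judged by AC50.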

In experiment [2] the target is Cytochrome P450 1A2 (Homo sapiens) (UniProt P05177). Nature of the experiment: p450-cyp1a2 (AID 410; calls by dose curve; also: potency is read from the fitted curve at half-maximal effect). In outline:
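20nM CYP1A2 with 100uM Luciferin-ME (at Km) in 100mM KPO4; compound preincubated 10 min, NADPH regeneration added, 60 min at room temperature. Luciferin quantified by luminescence after detection reagent; normalized to 57 uM furafylline.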

The nature of experiment [3]: NFAT Signaling Pathway (AID 444; active = well fitted curve in either direction with a large enough effect, not every such curve was filed as active;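 also: carbachol stimulus at about its EC50 of 1 µM final; % is scaled to controls: 0 for no effect and ±100 for the full control effect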). Particulars: Jurkat NFAT-bla M1, carbachol, beta-lactamase ratio, 5 h; at 7.69 µM (top of the series) unless noted. In outline: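 Read-out: CCF4 FRET ratio (460 nm/530 nm) after 1 h RT dye loading, used for %activity and AC50 from titration series. Cells: Jurkat NFAT-β-lactamase/M1 line, treated with compound plus 1 uM carbachol for 5 h, 37 °C.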

Experiment [4] can be described thus: Stat Signaling Pathway (AID 446; active = well fitted curve in either direction with a large enough effect, not every such curve was filed as active;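 also: ME-180 cervical cancer cells given 40 pM IL-6 alongside compound; SIE-controlled beta-lactamase reporter measured as 460/530 nm FRET emission ratio; % is scaled to controls: 0 for no effect and ±100 for the full control effect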). As to conditions: ME-180 SIE beta-lactamase reporter, IL-6 stimulated, 5 h; at 7.69 µM (top of the series) unless noted. An outline of the steps:
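Reporter line: ME-180 cervical carcinoma, SIE-beta-lactamase. Treatment: compound with 40 pM IL-6, 5 hrs, 37 C, in low-serum OPTI-MEM with 10 mM HEPES pH 7.3. Detection: 460/530 nm fluorescence.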

For experiment [5], the target named is Glucocorticoid receptor (Homo sapiens) (UniProt P04150). Put plainly: GR-GFP Redistribution (AID 450;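 active = compounds whose dose series gives a full or clear partial fitted curve of increased nuclear translocation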; also: potency is read from the fitted curve at half-maximal effect). Particulars: U2OS GR-GFP nuclear translocation, laser cytometry, 2 h.
For experiment [6] the target is unchanged. Put plainly: GR-EFC Redistribution (AID 451; calls by dose curve; also: potency is read from the fitted curve at half-maximal effect). As to conditions: CHO-K1 GR-EFC translocation, beta-gal luminescence, 2 h. An outline of the steps: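 Translocation of GR-ED fusion to nuclear EA restores b-gal, read by luminescence after 1 h room-temperature detection. Engineered CHO-K1 biosensor cells, 1,000/well, exposed 2 h at 37 C to titrations up to 46 uM final.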

In experiment [7] the target is 3',5'-cyclic-AMP phosphodiesterase 4B (Homo sapiens) (UniProt Q07343). Nature of the experiment: qHTS Assay for Inhibitors of PDE-IV (AID 607; active = well fitted activation curve with a large enough effect in the main read-out, with a control signal flat, not every such curve was filed as active; also: % of control where 0% means no effect). In outline: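 Cell-based read-out of cAMP via a modified cyclic nucleotide-gated channel and membrane potential dye (535/590 nm) in HEK293 cells expressing PDE4 endogenously. Compounds tested up to 22.9 uM final; 100 uM RO 20-1724 reference.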

For experiment [8], the target named is Guanine nucleotide-binding protein G(i) subunit alpha-1 (Homo sapiens) (UniProt P63096). Put plainly: qHTS Assay for Inhibitors of RGS12 GoLoco Motif Activity (Green Fluorophore) (AID 879).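 Also: 0% = labeled peptide with Gαi1 and full inhibition = labeled peptide alone without protein; negative values mean loss of peptide binding seen as reduced polarization.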 In outline: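 Fluorescence polarization assay: 50 nM Gαi1 with 10 nM FITC-labeled RGS12 GoLoco peptide in 10 mM Tris pH 7.5, 150 mM NaCl, 0.1 mM GDP, 0.05% NP40, 10 min at room temperature with compound.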

Experiment [9] addresses Cytochrome P450 3A4 (Homo sapiens) (UniProt P08684). Nature of the experiment: qHTS Assay for Activators of Cytochrome P450 3A4 (AID 885). Also: nearly all actives have a fitted effect of over 65% in size. An outline of the steps:
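Signal was normalized against complete inhibition by 57 uM ketoconazole. The reaction used 20nM CYP3A4 with 25uM Luciferin-PPXE, 10-min compound preincubation and a 60-min NADPH-supported step at RT.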

Experiment [10] has as its target Cytochrome P450 2C19 (Homo sapiens) (UniProt P33261). Put plainly: qHTS Assay for Inhibitors and Substrates of Cytochrome P450 2C19 (AID 899). Also: potency is read from the fitted curve at half-maximal effect; nearly all actives have a fitted effect of over 60% in size. In outline: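 Luminescence readout of luciferin formed from 10uM Luciferin-H EGE (KM level) by 5 nM CYP2C19 in 50mM KPO4. 60 min NADPH-driven reaction at 37C after 10 min compound preincubation; data scaled to 57uM ketoconazole inhibition.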

Experiment [11] in a line: qHTS Assay for Identification of Small Molecule Agonists for Thrombopoietin (TPO) Signaling Pathway (AID 917). Also: % is scaled to controls: 0 for no effect and ±100 for the full control effect. In outline: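 Luminescence from a Glycoprotein IIb promoter–driven luciferase reporter served as read-out in murine Ba/F3 cells carrying the human TPO receptor. Cells, deprived of IL-3 overnight, received compounds with 26 pM TPO and were incubated 24 hrs at 37 C.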

Experiment [12] addresses Muscarinic acetylcholine receptor M1 (Rattus norvegicus) (UniProt P08482). Nature of the experiment: qHTS Assay for Antagonists of Acetylcholine Muscarinic M1 Receptor: Measurement of IP-One Response (AID 944). Also: nearly all actives have a fitted effect of over 75% in size. An outline of the steps: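 CHO cells stably expressing rat M1, pretreated 10 min with compound, then stimulated 30 min with carbachol at EC80 (200 nM) in LiCl-containing buffer pH 7.4; IP1 accumulation read by HTRF competition (665/620 nm).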

Experiment [13] concerns the target Pyruvate kinase (Leishmania mexicana) (UniProt Q27686). Nature of the experiment: qHTS Validation Assay for Inhibitors of Leishmania Mexicana Pyruvate Kinase (AID 945).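 Also: 0% = DMSO only neutral control wells.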 In outline: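 Eight-point qHTS titrations; enzyme 0.2 nM LmPYK (E451W mutant); substrates 0.5 mM PEP, 0.1 mM ADP; 7 mM MgCl2; 1 h room temperature; PKLight luminescence normalized to neutral control.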

The target in experiment [14] is Pyruvate kinase PKM (Homo sapiens) (UniProt P14618). Put plainly: qHTS Assay for Activators of Human Muscle Pyruvate Kinase (AID 954; active = well fitted curve in the direction sought with a large enough effect, not every such curve was filed as active;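 also: 0% = uninhibited enzyme and -100% = no enzyme or full thiadiazolimine inhibition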). In outline: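 Human PKM2 activity is measured as ATP generation, detected by luciferase-coupled luminescence. The enzyme (0.1 nM) acts on 0.5 mM PEP and 0.1 mM ADP for 1 h at ambient temperature; data are normalized to uninhibited and full-inhibition wells.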

Experiment [15] deals with Alpha-galactosidase (Coffea arabica) (UniProt Q42656). Put plainly: Counterscreen for Glucocerebrosidase Inhibitors: qHTS Assay for Coffee Bean alpha-Galactosidase at pH 4.5 (AID 957).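 Also: plate controls were enzyme alone for no effect and no enzyme for full effect.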 In outline:
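Coffee bean enzyme (2 nM) with 80 uM 4-methylumbelliferyl alpha-D-galactopyranoside in 50 mM citric acid, 0.005% Tween-20, pH 4.5, 20 min at room temperature; compounds 0.7 nM–77 uM. Stopped at pH 10, fluorescence 365/440 nm; AC50 from Hill fits.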

In experiment [16] the target is Alpha-galactosidase A (Homo sapiens) (UniProt P06280). Nature of the experiment: Counterscreen for Glucocerebrosidase Inhibitors: qHTS Assay for Human alpha-Galactosidase at pH 4.5 (AID 992). Also: 0% is about no effect. In outline:
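Quantitative HTS: compounds tested from 0.7 nM up to 77 uM against 2 nM enzyme with 80 uM 4-MU alpha-D-galactopyranoside. The 20 min room-temperature reaction is stopped with 1M NaOH/1M glycine, pH 10.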

Experiment [17] concerns the target alpha-glucosidase (Oryza sativa, rice) (UniProt Q653V4). Nature of the experiment: Counterscreen for Glucocerebrosidase Inhibitors: qHTS Assay for Rice alpha-Glucosidase at pH 5.0 (AID 997).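 Also: 0% = full activity with enzyme and -100% = basal without enzyme.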 An outline of the steps:
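Rice alpha-glucosidase (4 nM final) with 400 uM 4-methylumbelliferyl-alpha-D-glucopyranoside in citrate buffer pH 5.0, 20 min at room temperature, stopped at pH 10; fluorescence 365/440 nm, compounds 0.7 nM–77 uM, AC50 from Hill fits.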

Experiment [18] addresses Alpha-galactosidase (Coffea arabica) (UniProt Q42656). Put plainly: Counterscreen for Glucocerebrosidase Inhibitors: qHTS Assay for Coffee Bean alpha-Galactosidase at pH 5.9 (AID 998).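 Also: plate controls were uninhibited enzyme for no effect and no-enzyme basal signal for full effect.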 In outline: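 Compounds were titrated from 0.7 nM to 77 uM against green coffee bean alpha-galactosidase (2 nM) using 80 uM fluorogenic 4-methylumbelliferyl substrate. After 20 min at room temperature, reactions were stopped at pH 10 and read by fluorescence.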

Experiment [19] concerns the target Mitogen-activated protein kinase 10 (Mus musculus) (UniProt Q61831). Nature of the experiment: JNK3 AlphaScreen Assay (AID 530; active = well fitted curve in either direction with a large enough effect, not every such curve was filed as active). An outline of the steps: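 Compound titrations were preincubated 15 minutes at room temperature with substrate, antibody and pre-activated JNK3-containing HepG2 lysate. Reactions were started with 10 uM ATP and stopped with EDTA-containing bead buffer for AlphaScreen detection.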

Consider five compounds from PubChem BioAssay (NCATS).

Unmarked numbers belong to inactive results. Results filed as inconclusive are left out. Calls of active or inactive are those of the source. Unless noted, calls follow the shape of the dose curve; as a rule, active = well fitted curve in the direction sought with a large enough effect; inconclusive = small, poorly fitted or top-dose-only effect, or another doubt; inactive = no such curve, though single readings can be large; an effect the other way counts as inactive or inconclusive.

Chain of Glucocorticoid receptor (Homo sapiens) (P04150 whole entry, looked up, the tested form may be a part): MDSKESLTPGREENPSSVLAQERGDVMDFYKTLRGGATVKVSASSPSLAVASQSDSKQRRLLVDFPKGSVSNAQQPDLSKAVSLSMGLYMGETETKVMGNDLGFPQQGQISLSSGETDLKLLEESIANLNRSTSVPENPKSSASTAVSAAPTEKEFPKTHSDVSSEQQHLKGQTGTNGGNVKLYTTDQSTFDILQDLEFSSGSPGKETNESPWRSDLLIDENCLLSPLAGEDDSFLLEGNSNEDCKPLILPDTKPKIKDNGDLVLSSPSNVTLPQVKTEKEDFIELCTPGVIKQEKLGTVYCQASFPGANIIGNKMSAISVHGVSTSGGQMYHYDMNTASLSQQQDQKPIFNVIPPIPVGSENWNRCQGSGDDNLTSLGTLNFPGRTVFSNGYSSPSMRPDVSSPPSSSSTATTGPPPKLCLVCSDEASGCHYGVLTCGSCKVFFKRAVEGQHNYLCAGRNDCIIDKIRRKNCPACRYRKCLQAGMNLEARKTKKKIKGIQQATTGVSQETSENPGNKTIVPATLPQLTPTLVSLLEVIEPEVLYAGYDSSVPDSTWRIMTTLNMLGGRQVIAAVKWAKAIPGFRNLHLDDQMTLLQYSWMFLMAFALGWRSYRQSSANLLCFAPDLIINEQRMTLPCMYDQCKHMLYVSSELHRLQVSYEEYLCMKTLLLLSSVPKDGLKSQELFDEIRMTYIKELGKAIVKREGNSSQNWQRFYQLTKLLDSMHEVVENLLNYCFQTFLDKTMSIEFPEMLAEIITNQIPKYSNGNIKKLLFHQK
Chain of Muscarinic acetylcholine receptor M1 (Rattus norvegicus) (P08482 whole entry, looked up): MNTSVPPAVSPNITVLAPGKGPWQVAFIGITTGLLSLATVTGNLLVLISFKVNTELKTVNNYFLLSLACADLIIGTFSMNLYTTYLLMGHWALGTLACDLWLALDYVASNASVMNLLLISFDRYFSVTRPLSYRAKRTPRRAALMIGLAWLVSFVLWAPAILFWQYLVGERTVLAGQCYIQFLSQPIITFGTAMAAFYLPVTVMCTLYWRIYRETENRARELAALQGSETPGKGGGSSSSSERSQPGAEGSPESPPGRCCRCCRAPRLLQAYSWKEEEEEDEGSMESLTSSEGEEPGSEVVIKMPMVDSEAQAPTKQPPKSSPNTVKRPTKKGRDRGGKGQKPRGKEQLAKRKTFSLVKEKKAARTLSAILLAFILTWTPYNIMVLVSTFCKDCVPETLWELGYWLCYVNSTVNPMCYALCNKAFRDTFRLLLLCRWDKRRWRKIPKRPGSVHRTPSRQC
Chain of Guanine nucleotide-binding protein G(i) subunit alpha-1 (Homo sapiens) (P63096 whole entry, looked up): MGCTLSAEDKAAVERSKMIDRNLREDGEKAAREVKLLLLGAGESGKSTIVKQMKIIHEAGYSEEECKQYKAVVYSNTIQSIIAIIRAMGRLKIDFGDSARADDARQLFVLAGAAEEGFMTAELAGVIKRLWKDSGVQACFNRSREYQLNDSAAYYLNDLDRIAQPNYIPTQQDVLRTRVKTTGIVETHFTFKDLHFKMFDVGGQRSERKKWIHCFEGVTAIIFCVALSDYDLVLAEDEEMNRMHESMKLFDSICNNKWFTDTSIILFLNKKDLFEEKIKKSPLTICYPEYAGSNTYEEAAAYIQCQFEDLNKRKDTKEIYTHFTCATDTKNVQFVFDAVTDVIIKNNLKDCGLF
Chain of Alpha-galactosidase A (Homo sapiens) (P06280 whole entry, looked up): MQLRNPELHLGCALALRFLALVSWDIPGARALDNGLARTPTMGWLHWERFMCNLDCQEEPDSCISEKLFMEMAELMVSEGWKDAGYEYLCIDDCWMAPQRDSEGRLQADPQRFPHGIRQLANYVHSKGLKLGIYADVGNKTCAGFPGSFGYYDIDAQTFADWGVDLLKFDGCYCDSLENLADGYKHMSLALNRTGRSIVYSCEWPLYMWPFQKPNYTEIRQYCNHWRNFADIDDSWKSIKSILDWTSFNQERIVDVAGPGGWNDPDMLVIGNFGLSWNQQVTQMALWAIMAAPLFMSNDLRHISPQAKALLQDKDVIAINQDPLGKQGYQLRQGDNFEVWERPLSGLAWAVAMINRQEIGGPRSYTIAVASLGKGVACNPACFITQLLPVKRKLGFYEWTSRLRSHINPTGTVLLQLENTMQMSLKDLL
Chain of Alpha-galactosidase (Coffea arabica) (Q42656 whole entry, looked up): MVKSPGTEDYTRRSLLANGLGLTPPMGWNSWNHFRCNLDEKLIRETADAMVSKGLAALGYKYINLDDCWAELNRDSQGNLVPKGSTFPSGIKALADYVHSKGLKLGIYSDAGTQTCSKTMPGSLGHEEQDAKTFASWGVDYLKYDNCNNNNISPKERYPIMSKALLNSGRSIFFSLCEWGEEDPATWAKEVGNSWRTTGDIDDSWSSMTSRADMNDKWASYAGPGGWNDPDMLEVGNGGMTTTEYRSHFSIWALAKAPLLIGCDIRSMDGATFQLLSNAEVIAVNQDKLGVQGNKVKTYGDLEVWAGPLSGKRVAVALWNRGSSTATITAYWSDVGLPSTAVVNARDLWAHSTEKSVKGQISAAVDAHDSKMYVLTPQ
Chain of Pyruvate kinase (Leishmania mexicana) (Q27686 2-499 E452W): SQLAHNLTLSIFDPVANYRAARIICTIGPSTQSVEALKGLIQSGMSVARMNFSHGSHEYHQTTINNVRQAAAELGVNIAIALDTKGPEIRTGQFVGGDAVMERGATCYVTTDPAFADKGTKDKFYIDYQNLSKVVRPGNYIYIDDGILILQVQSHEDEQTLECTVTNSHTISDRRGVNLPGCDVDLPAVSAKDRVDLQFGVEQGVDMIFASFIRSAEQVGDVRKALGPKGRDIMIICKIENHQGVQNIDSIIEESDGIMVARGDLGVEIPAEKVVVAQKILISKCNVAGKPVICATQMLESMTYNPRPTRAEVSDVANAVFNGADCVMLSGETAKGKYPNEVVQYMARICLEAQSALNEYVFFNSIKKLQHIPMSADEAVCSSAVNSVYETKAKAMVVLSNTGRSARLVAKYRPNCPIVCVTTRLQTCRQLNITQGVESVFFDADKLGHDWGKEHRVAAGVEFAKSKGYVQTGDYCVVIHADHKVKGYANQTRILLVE
Chain of 3',5'-cyclic-AMP phosphodiesterase 4B (Homo sapiens) (Q07343 whole entry, looked up): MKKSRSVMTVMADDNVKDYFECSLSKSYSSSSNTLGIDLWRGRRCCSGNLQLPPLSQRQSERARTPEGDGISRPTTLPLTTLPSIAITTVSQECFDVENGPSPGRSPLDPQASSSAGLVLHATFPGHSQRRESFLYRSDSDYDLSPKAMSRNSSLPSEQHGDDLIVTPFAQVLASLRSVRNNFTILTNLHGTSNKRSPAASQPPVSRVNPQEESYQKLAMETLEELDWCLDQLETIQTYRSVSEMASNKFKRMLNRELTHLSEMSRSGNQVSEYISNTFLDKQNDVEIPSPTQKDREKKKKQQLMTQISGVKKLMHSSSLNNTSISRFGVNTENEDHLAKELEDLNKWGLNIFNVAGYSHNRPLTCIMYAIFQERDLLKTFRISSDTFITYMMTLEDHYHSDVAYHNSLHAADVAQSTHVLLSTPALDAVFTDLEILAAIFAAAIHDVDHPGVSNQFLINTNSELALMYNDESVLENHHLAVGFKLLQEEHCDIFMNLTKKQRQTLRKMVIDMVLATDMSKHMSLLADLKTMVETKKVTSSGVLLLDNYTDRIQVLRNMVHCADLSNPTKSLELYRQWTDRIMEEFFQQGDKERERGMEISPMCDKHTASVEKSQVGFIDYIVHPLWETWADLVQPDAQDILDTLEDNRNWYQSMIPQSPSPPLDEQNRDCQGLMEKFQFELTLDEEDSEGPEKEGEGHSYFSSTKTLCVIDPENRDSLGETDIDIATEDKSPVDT
Chain of Cytochrome P450 1A2 (Homo sapiens) (P05177 whole entry, looked up): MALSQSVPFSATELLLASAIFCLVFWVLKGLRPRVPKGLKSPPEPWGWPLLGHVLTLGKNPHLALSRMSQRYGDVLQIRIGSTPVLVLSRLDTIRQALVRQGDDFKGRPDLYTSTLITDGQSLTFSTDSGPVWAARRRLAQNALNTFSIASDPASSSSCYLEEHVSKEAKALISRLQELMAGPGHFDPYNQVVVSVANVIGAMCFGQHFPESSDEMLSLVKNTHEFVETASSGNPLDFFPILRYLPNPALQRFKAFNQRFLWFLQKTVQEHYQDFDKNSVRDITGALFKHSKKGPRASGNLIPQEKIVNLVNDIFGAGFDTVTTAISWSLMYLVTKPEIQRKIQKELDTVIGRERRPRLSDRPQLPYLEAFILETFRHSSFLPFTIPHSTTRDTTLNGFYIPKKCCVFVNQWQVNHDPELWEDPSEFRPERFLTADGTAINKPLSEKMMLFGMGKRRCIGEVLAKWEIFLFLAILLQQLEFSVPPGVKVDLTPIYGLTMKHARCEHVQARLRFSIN
Chain of Pyruvate kinase PKM (Homo sapiens) (P14618 whole entry, looked up): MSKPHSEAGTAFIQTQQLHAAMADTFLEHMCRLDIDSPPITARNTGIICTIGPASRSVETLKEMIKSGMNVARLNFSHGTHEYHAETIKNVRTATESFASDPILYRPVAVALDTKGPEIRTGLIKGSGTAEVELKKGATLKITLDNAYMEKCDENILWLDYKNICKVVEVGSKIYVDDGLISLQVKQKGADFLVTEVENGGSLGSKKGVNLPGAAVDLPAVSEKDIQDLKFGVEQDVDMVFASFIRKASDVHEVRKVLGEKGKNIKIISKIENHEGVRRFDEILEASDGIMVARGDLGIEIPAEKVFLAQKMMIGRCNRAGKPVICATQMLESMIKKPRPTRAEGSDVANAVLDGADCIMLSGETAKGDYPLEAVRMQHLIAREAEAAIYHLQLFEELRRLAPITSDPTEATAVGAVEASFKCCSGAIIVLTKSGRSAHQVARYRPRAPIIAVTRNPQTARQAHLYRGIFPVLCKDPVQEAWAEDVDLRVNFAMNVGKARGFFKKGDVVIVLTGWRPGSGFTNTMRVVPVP

Consider `C[C@@H]1Cc2cc3c(cc2C(c2ccc(N)cc2)=NN1)OCO3`, for which the activity change, negative = inhibition in [1] was -10.9% [at 38 µM]; in experiment [3], -10.6% [at 38 µM]. In addition, the Potency is 5.01 µM (active) in experiment [2], > 46 µM in experiment [5], > 46 µM in experiment [6] and 2 µM (active) in experiment [10]. Besides, in experiment [4], the activity, negative = inhibition is 13.7% [at 38 µM]. The result in [7], in experiment [8], in [11], in experiment [13], in [14] and in experiment [15] was inactive. Further, the compound was classed as inactive in experiment [16], in experiment [17] and in [18]. Also, the Potency entry in experiment [9] and in experiment [12] was “inactive” throughout.

On to `N[C@H](Cn1ccc(=O)[nH]c1=O)C(=O)O`, for which the activity change, negative = inhibition in experiment [1] was -6.11% [at 38 µM]; in experiment [3], -2.89% [at 38 µM]. In addition, the Potency result in [2] was “inactive”. Also, the activity, negative = inhibition in experiment [4] is 4.92% [at 38 µM]. For the same compound, the Potency in experiment [5] and in experiment [6] was > 46 µM in each case. The call in [7], in experiment [8], in experiment [11], in [13], in experiment [14] and in experiment [15] was inactive. The call in [16], in experiment [17] and in experiment [18] was inactive.

Regarding `C[C@@]12CC[C@H]3[C@@H](CC=C4C[C@H](OS(=O)(=O)O)CC[C@]43C)[C@H]1CCC2=O`, the figures for the activity change, negative = inhibition in experiment [1] and in experiment [3] were -6.95% [at 38 µM] and -0.252% [at 38 µM], respectively. In addition, the Potency entry in [2], in [19] and in experiment [12] was “inactive” each time. In addition, in experiment [4], the activity, negative = inhibition is -15.3% [at 38 µM]. Besides, the Potency in experiment [5] and in experiment [6] was > 46 µM each time. The compound was classed as inactive in [7], in experiment [8], in experiment [11], in experiment [13], in experiment [14] and in experiment [15]. In addition, the compound was classed as inactive in [16], in experiment [17] and in experiment [18].

As for `CC(C)C[C@H](NP(=O)(O)O[C@@H]1O[C@@H](C)[C@@H](O)[C@@H](O)[C@H]1O)C(=O)N[C@@H](Cc1c[nH]c2ccccc12)C(=O)O`, the figures for the activity change, negative = inhibition in [1] and in experiment [3] were 5.95% [at 38 µM] and 9.26% [at 38 µM], respectively. In addition, the Potency result in experiment [2], in experiment [19] and in experiment [12] was “inactive” in each case. For the same compound, the activity, negative = inhibition in experiment [4] was 14.9% [at 38 µM]. Moreover, the Potency in [5] and in [6] was > 46 µM in each case. Further, the compound was called inactive in [7], in experiment [8], in experiment [11], in experiment [13], in experiment [14] and in experiment [15]. In addition, the compound was classed as inactive in [16], in experiment [17] and in experiment [18].

As to `NC(CCl)=N[C@H]1CN2CCC1CC2`, the activity change, negative = inhibition in experiment [1] was 5.68%; in [3], 1.17%; in [19] it was 1.59% [at 11.4 µM]. Besides, the Potency result in experiment [2] is “inactive”. The activity, negative = inhibition in experiment [4] was 13.9%. The Potency is > 46 µM in experiment [5] and > 9.22 µM in experiment [6]. For the same compound, in experiment [7], the outcome was inactive.
